# According to the supplement of paper PMC9694430:
# What was measured:
# Experiment in all cases: thermal shift delta Tm vs DMSO control; higher = stronger stabilization (binding)
# Details in all cases: 12.5 µM; protein concentration 2 µM
# [1] = system: LOC_OS01G57100-cb003
# Summary of the method: (§1)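 Purified, E. coli-expressed rice kinase domain constructs were tested by differential scanning fluorimetry in 96-well plates: 19.5 μl of 2 μM kinase in 100 mM potassium phosphate pH 7.5, 150 mM NaCl, 10% glycerol, 5 × SYPRO Orange, plus compound in DMSO. Fluorescence was read from 25°C to 95°C at 0.05°C/s. Melting temperatures came from Boltzmann fits, and the shift is the triplicate mean relative to protein with DMSO alone.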
# [2] = system: LOC_OS01G60330-cb001
# Summary of the method: as §1
# [3] = system: LOC_OS01G60700-cb002
# Summary of the method: as §1
# [4] = system: LOC_OS01G63280-cb003
# Summary of the method: as §1
# [5] = system: LOC_OS01G67340-cb003
# Summary of the method: as §1
# [6] = system: LOC_OS01G70970-cb002
# Summary of the method: as §1
# [7] = system: LOC_OS02G07810-cb001
# Summary of the method: as §1
# [8] = system: LOC_OS02G08530-cb003
# Summary of the method: as §1
# [9] = system: LOC_OS02G14120-cb001
# Summary of the method: as §1
# [10] = system: LOC_OS02G17970-cb001
# Summary of the method: as §1
# [11] = system: LOC_OS02G45750-cb003
# Summary of the method: as §1
# [12] = system: LOC_OS02G54510-cb004
# Summary of the method: as §1
# [13] = system: LOC_OS03G04050-cb001
# Summary of the method: as §1
# [14] = system: LOC_OS03G12390-cb001
# Summary of the method: as §1
# [15] = system: LOC_OS03G27990-cb004
# Summary of the method: as §1
# [16] = system: LOC_OS03G50450-cb001
# Summary of the method: as §1
# [17] = system: LOC_OS03G50810-cb003
# Summary of the method: as §1
# [18] = system: LOC_OS04G35114-cb001
# Summary of the method: as §1
# [19] = system: T1, LOC_OS04G38480-cb003
# T1 sequence (whole entry): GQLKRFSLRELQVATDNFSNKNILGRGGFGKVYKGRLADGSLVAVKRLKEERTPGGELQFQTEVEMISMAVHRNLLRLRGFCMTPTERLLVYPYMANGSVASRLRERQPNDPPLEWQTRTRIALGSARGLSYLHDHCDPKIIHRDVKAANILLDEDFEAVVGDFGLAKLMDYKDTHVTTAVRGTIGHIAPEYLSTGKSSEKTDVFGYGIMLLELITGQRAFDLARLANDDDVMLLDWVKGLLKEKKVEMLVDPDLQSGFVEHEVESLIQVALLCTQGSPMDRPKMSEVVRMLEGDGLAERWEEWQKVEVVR
# Summary of the method: as §1
# [20] = system: T2, LOC_OS04G41100-cb001
# T2 sequence (whole entry): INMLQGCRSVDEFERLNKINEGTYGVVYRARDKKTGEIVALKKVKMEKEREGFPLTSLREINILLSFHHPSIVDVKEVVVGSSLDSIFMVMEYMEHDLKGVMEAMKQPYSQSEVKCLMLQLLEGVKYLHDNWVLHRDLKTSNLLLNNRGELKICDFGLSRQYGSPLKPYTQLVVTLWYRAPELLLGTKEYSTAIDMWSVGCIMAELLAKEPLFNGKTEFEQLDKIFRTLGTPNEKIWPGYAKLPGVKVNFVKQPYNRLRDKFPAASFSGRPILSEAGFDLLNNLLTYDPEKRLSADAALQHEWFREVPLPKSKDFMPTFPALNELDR
# Summary of the method: as §1
Structure (SMILES),thermal shift delta Tm [1],thermal shift delta Tm [2],thermal shift delta Tm [3],thermal shift delta Tm [4],thermal shift delta Tm [5],thermal shift delta Tm [6],thermal shift delta Tm [7],thermal shift delta Tm [8],thermal shift delta Tm [9],thermal shift delta Tm [10],thermal shift delta Tm [11],thermal shift delta Tm [12],thermal shift delta Tm [13],thermal shift delta Tm [14],thermal shift delta Tm [15],thermal shift delta Tm [16],thermal shift delta Tm [17],thermal shift delta Tm [18],thermal shift delta Tm [19],thermal shift delta Tm [20]
C=CC(=O)Nc1cccc(Nc2nc(Nc3ccc(NC4CN(CCF)C4)cc3OC)ncc2C(F)(F)F)c1,0.4 °C,0.07 °C,0.83 °C,0.2 °C,-0.31 °C,0.87 °C,0.93 °C,3.91 °C,1.12 °C,0.41 °C,0.83 °C,0.67 °C,0.56 °C,8.48 °C,0.5 °C,0.39 °C,1.26 °C,0.98 °C,0.06 °C,0.29 °C
COc1ccc(-c2cc3nccn3c(Nc3ncccc3C(N)=O)n2)cc1OC,0.13 °C,1.34 °C,1.05 °C,1.03 °C,0.74 °C,0.22 °C,0.81 °C,3.01 °C,3.03 °C,0.79 °C,1.94 °C,0.42 °C,0.72 °C,6.82 °C,0.56 °C,1.07 °C,1.24 °C,1.36 °C,1.69 °C,1.04 °C
CCCCOc1c(C(=O)c2c(F)cc(C)cc2F)c[nH]c2nncc1-2,0.94 °C,0.86 °C,-0.01 °C,0.42 °C,1.31 °C,0.23 °C,0.81 °C,0.56 °C,1.75 °C,0.7 °C,0.73 °C,0.14 °C,0.23 °C,2.18 °C,0.03 °C,-0.21 °C,0.46 °C,0.65 °C,0.81 °C,0.49 °C
O=C(Nc1nc2cccc(-c3ccc(CN4CCS(=O)(=O)CC4)cc3)n2n1)C1CC1 [Filgotinib (GLPG0634)],1.32 °C,2.66 °C,0.53 °C,0.12 °C,0.43 °C,0.37 °C,0.52 °C,0.93 °C,2.91 °C,0.47 °C,1.04 °C,0.58 °C,0.6 °C,0.31 °C,0.64 °C,1.73 °C,0.86 °C,1.37 °C,1.66 °C,0.6 °C
C#Cc1cccc(Nc2ncnc3cc(OCCOC)c(OCCOC)cc23)c1 [Erlotinib],-0.31 °C,-0.11 °C,0.43 °C,-0.09 °C,0.02 °C,0.34 °C,-0.06 °C,0.9 °C,1.45 °C,0.75 °C,4.13 °C,0.7 °C,0.03 °C,2.11 °C,0.02 °C,-0.06 °C,1.07 °C,6.16 °C,1.65 °C,-0.05 °C
Cc1cc(Nc2cc(N3CCN(C)CC3)nc(/C=C/c3ccccc3)n2)n[nH]1,0.41 °C,9.2 °C,0.77 °C,0.17 °C,0.51 °C,3.04 °C,0.72 °C,2.41 °C,7.14 °C,-0.1 °C,4.69 °C,2.74 °C,0.21 °C,4.05 °C,2.48 °C,8.43 °C,7.16 °C,6.22 °C,1.95 °C,1.86 °C
Clc1ccc(Nc2nnc(Cc3ccncc3)c3ccccc23)cc1 [Vatalanib (PTK787) 2HCl],1.4 °C,1.02 °C,5.09 °C,2.03 °C,-0.72 °C,0.27 °C,0.26 °C,0.34 °C,-0.4 °C,0.47 °C,0.06 °C,0.03 °C,0.21 °C,-0.24 °C,0.02 °C,-0.09 °C,-0.01 °C,0.3 °C,-0.05 °C,0.49 °C
C[C@@H]1CN(CC(=O)Nc2ccc3c(c2)Cc2cccc(-c4cc(=O)cc(N5CCOCC5)o4)c2S3)C[C@H](C)O1,1.01 °C,0.66 °C,0.34 °C,0.3 °C,0 °C,-0.1 °C,0.97 °C,0.73 °C,0.18 °C,0.49 °C,0.27 °C,-0.11 °C,0.02 °C,0.37 °C,-0.04 °C,0.03 °C,0.14 °C,0.37 °C,-0.13 °C,0.23 °C
Cc1ccc(NC(=O)c2cccc(C(C)(C)C#N)c2)cc1Nc1ccc2ncn(C)c(=O)c2c1,2.69 °C,0.66 °C,1.2 °C,3.69 °C,0.79 °C,0.4 °C,1.74 °C,0.95 °C,1.71 °C,1.2 °C,1.15 °C,1.43 °C,0.45 °C,0.66 °C,0.38 °C,0.1 °C,0.54 °C,0.51 °C,0.88 °C,0.24 °C
COc1ccc(COc2ccc(Cc3cnc(N)nc3N)cc2OC)cc1,-0.05 °C,0.76 °C,1.06 °C,0.32 °C,0.31 °C,0.08 °C,0.34 °C,-0.15 °C,1.94 °C,1.56 °C,0.53 °C,0.05 °C,0.43 °C,-0.14 °C,0.29 °C,0.04 °C,0.55 °C,0.34 °C,1.41 °C,0.24 °C
CC(C)c1cnn2c(NCc3ccccc3)cc(NCCCCCCN)nc12,0.82 °C,0.42 °C,0.03 °C,0.24 °C,-0.22 °C,0.19 °C,0.44 °C,0.66 °C,-0.59 °C,0.24 °C,0.67 °C,0.22 °C,0.33 °C,-0.19 °C,0.14 °C,0.34 °C,0.19 °C,0.56 °C,-0.44 °C,0.32 °C
Cc1ccc(F)c(NC(=O)Nc2ccc(-c3cccc4[nH]nc(N)c34)cc2)c1 [Linifanib (ABT-869)],-0.27 °C,4 °C,2.06 °C,4.52 °C,2.81 °C,1.72 °C,1.34 °C,3.05 °C,4.49 °C,0.94 °C,0.85 °C,-0.22 °C,0.3 °C,3.38 °C,1.2 °C,0.4 °C,0.8 °C,2.54 °C,0.22 °C,1.77 °C
